The source made the active and inactive calls. Rule for the calls: active = hit-call score of the fitted dose curve at least 0.9, where 1 is the maximum; inactive = score below 0.9.
Key:
[1] = read-out: Interferon-gamma inducible Protein 10 (IP10), CXCL10 (gene 3627); experiment: BSK_hDFCGF_IP10: BioMAP Diversity Plus: hDFCGF Assay for Interferon-gamma inducible Protein 10 (IP10) Biomarker Activity (AID 2283053); settings: primary human foreskin fibroblasts; actives raise or lower the signal
How it was run: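 Cells: human dermal foreskin fibroblasts. Exposure: 24 h post-dosing. Detection: IP-10 ELISA, with values expressed against DMSO controls and fitted in both directions.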

[2] = read-out: Urokinase-type plasminogen activator receptor (uPAR), PLAUR (gene 5329); experiment: BSK_CASM3C_uPAR: BioMAP Diversity Plus: CASM3C Assay for Urokinase-type plasminogen activator receptor (uPAR) Biomarker Activity (AID 2283054); settings: primary human coronary artery smooth muscle cells; actives raise or lower the signal;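 note: cell-surface uPAR protein level quantified by ELISA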
[3] = read-out: Vascular cell adhesion molecule 1 (VCAM1), VCAM1 (gene 7412); experiment: BSK_CASM3C_VCAM1: BioMAP Diversity Plus: CASM3C Assay for Vascular cell adhesion molecule 1 (VCAM1) Biomarker Activity (AID 2283055); settings: primary human coronary artery smooth muscle cells; actives raise or lower the signal;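 note: VCAM-1 protein level quantified by ELISA on the cells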
[4] = read-out: Collagen III, COL3A1 (gene 1281); experiment: BSK_hDFCGF_CollagenIII: BioMAP Diversity Plus: hDFCGF Assay for Collagen III Biomarker Activity (AID 2283056); settings: primary human foreskin fibroblasts; actives raise or lower the signal
How it was run: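 ELISA read-out of collagen III from human skin fibroblast cultures sampled 24 h post-dosing. Values were derived by bidirectional fitting relative to the DMSO vehicle control.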

[5] = read-out: Epidermal growth factor receptor (EGFR), EGFR (gene 1956); experiment: BSK_hDFCGF_EGFR: BioMAP Diversity Plus: hDFCGF Assay for Epidermal growth factor receptor (EGFR) Biomarker Activity (AID 2283057); settings: primary human foreskin fibroblasts; actives raise or lower the signal
How it was run: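 Dosing human primary skin fibroblasts, then measuring surface EGFR by ELISA at 24 h, gives the endpoint; gains and losses relative to DMSO were fitted in both directions.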

[6] = read-out: Interleukin-8 (IL8), CXCL8 (gene 3576); experiment: BSK_hDFCGF_IL8: BioMAP Diversity Plus: hDFCGF Assay for Interleukin-8 (IL8) Biomarker Activity (AID 2283058); settings: primary human foreskin fibroblasts; actives raise or lower the signal
How it was run: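 Cells used are human skin primary fibroblasts. Chemical is added, cultures run 24 h, then IL-8 is quantified by ELISA, and gain or loss versus DMSO control is fitted in both directions.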

[7] = BSK_hDFCGF_Proliferation: Cell Proliferation Assessment in the BioMAP Diversity Plus: hDFCGF Assay (AID 2283059); settings: primary human foreskin fibroblasts;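 note: curves fitted for both rise and fall of signal versus DMSO baseline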
How it was run: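 This proliferation readout used SRB total-protein staining of human foreskin fibroblasts […], normalized to DMSO with bidirectional curve fitting.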

[8] = read-out: Macrophage colony-stimulating factor (MCSF), CSF1 (gene 1435); experiment: BSK_hDFCGF_MCSF: BioMAP Diversity Plus: hDFCGF Assay for Macrophage colony-stimulating factor (MCSF) Biomarker Activity (AID 2283060); settings: primary human foreskin fibroblasts; actives raise or lower the signal
How it was run: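 Primary human foreskin fibroblasts dosed with chemical; 24 h later, M-CSF quantified by ELISA; curves fitted in both directions vs DMSO negative control.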

[9] = BSK_hDFCGF_SRB: Viability Assessment in the BioMAP Diversity Plus: hDFCGF Assay (AID 2283061); settings: primary human foreskin fibroblasts;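 note: cells exposed to compound for 24 h before the read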
How it was run: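 Readout is SRB absorbance at 560 nm, reflecting total protein in parallel cultures of human foreskin fibroblasts harvested 24 h after chemical dosing. Activity was fitted bidirectionally relative to DMSO.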

[10] = read-out: TIMP metallopeptidase inhibitor 1 (TIMP1), TIMP1 (gene 7076); experiment: BSK_hDFCGF_TIMP1: BioMAP Diversity Plus: hDFCGF Assay for TIMP metallopeptidase inhibitor 1 (TIMP1) Biomarker Activity (AID 2283062); settings: primary human foreskin fibroblasts; actives raise or lower the signal
How it was run: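 Human skin fibroblasts (primary), hDFCGF system; compound exposure 24 h; TIMP-1 by ELISA; bidirectional fit vs DMSO negative control; overt cytotoxicity by SRB in parallel wells.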

Measured: AC50

COc1ccc2cc(S(=O)(=O)N[C@H](CC(=O)N[C@H](Cc3ccc(CN4[C@H](C)CCC[C@@H]4C)cc3)C(=O)N(C)C(C)C)c3ccc4c(c3)OCO4)ccc2c1
inactive: [2] | [3] | [5] | [6]
active: [1] 30.4 µM | [4] 2.07 µM | [7] 9.97 µM | [8] 19.1 µM | [9] 27.7 µM | [10] 37.4 µM

Cc1cc(F)ccc1-c1cc(N2CC[C@@H](O)[C@H]2CO)ncc1N(C)C(=O)C(C)(C)c1cc(C(F)(F)F)cc(C(F)(F)F)c1
inactive: [5]
active: [1] 14.9 µM | [2] 31.1 µM | [3] 25.4 µM | [4] 24.1 µM | [6] 18.4 µM | [7] 10.9 µM | [8] 11.1 µM | [9] 15.7 µM | [10] 12.4 µM

CCCCCCCCN(C)CCCCCCCC
inactive: all assays above

CCN(Cc1cccc(S(=O)(=O)O)c1)c1ccc(C(=C2C=CC(=[N+](CC)Cc3cccc(S(=O)(=O)O)c3)C=C2)c2ccccc2S(=O)(=O)[O-])cc1
active: [1] 18.8 µM
inactive: all other assays above

CCCCCc1ccc(N)cc1
active: [1] 20 µM | [5] 0.0546 µM | [7] 9.38 µM
inactive: all other assays above

NC(=O)c1nc(-c2cccc(-c3cc(F)ccc3OCC(F)(F)C(F)(F)F)c2)n[nH]1
active: [1] 35 µM | [2] 32 µM | [4] 17.7 µM | [6] 39.3 µM | [7] 31.1 µM | [8] 44 µM | [9] 36.4 µM | [10] 35.5 µM
inactive: [3] | [5]

CCOC(=O)O[C@H](C)OC(=O)c1ccc2c(c1)cc(C(=O)NC1CCN(C(C)C)CC1)n2Cc1cc(-c2ccc(Cl)s2)on1
active: [1] 4.62 µM | [2] 6.27 µM | [3] 10.3 µM | [4] 4.13 µM | [5] 4.85 µM | [6] 6.12 µM | [7] 1.72 µM | [8] 5.16 µM | [9] 4.96 µM | [10] 4.35 µM

Clc1ccccc1C(c1ccccc1)(c1ccccc1)n1ccnc1
inactive: [5]
active: [1] 9.81 µM | [2] 28.4 µM | [3] 31.9 µM | [4] 5.5 µM | [6] 9.77 µM | [7] 5.53 µM | [8] 5.68 µM | [9] 9.78 µM | [10] 9.85 µM

CCCCOC(=O)CC(CC(=O)OCCCC)(OC(C)=O)C(=O)OCCCC
inactive: all assays above

CC1(C)NC(=O)N(c2ccc([N+](=O)[O-])c(C(F)(F)F)c2)C1=O
inactive: all assays above

Oc1ccccc1
inactive: all assays above

CCCCCCCCOC(=O)c1cc(O)c(O)c(O)c1
inactive: [5]
active: [1] 12.7 µM | [2] 34.2 µM | [3] 28.2 µM | [4] 14 µM | [6] 33.2 µM | [7] 4.32 µM | [8] 27.8 µM | [9] 18.5 µM | [10] 37.8 µM

O=C(O)Cc1cc(I)c(Oc2ccc(O)c(I)c2)c(I)c1
active: [4] 8.91 µM | [7] 13.7 µM | [9] 20.2 µM
inactive: all other assays above

O=C(O)c1ccccc1C(=O)OCc1ccccc1
inactive: all assays above

CCN(CC)C(=O)c1cc(S(=O)(=O)Cc2ccccc2)c(N2CCC(c3ccccc3)CC2)cc1N(CC)CCN(C)C
active: [2] 20.4 µM | [4] 4.27 µM | [7] 5.9 µM | [8] 18.7 µM
inactive: all other assays above

Cc1ccc2oc(CN(Cc3ccccc3)C(=O)Nc3c(F)cc(F)cc3F)c(-c3ccc(Cl)cc3)c2c1
active: [1] 5.68 µM
inactive: all other assays above

OC12N=C(c3ccccc3)SC1Cc1cc(Cl)ccc12 (stereo not given)
inactive: all assays above

O=C1CCC(C2CCCCC2)CC1
inactive: [2] | [3]
active: [1] 33.1 µM | [4] 20.7 µM | [5] 29.9 µM | [6] 32.5 µM | [7] 19.5 µM | [8] 29.8 µM | [9] 34.4 µM | [10] 32.7 µM

CO[C@H]1/C=C/O[C@@]2(C)Oc3c(C)c(O)c4c(O)c(c(/C=N/N5CCN(C)CC5)c(O)c4c3C2=O)NC(=O)/C(C)=C\C=C\[C@H](C)[C@H](O)[C@@H](C)[C@@H](O)[C@@H](C)[C@H](OC(C)=O)[C@@H]1C
active: [7] 19.4 µM
inactive: all other assays above

Source: PubChem BioAssay (EPA / NIEHS)
